Data taken from PubChem BioAssay (Tox21).
Values joined by “and” are separate entries in the source; they are usually repeats but may differ in a detail not shown here. Equal entries are not always repeated. Results filed as inconclusive are left out. A call without a number means that no potency is given here. A structure can be active in one record and inactive in another. Active and inactive are the calls of the source. The call rests on the fitted dose curve.

Assay: qHTS assay for small molecule agonists of the antioxidant response element (ARE) signaling pathway - cell viability counter screen (AID 743203); further: nearly all actives have a fitted effect of over 55% in size
Settings: ARE-bla HepG2 viability, CellTiter-Glo luminescence, 16 h; series mostly up to 73.3 µM
Excerpt: National Center for Advancing Translational Sciences [NCATS]
NIH Chemical Genomics Center [NCGC]
U.S. Environmental Protection Agency [EPA]
National Institutes of Environmental Health Sciences [NIEHS]
National Toxicology Program [NTP]
U.S. Food and Drug Administration [FDA]
Oxidative stress has been implicated in the pathogenesis of a variety of diseases ranging from cancer to neurodegeneration. The antioxidant response element (ARE) signaling pathway plays an important role in the amelioration of oxidative stress. The CellSensor ARE-bla HepG2 cell line (Invitrogen) can be used for analyzing the Nrf2/antioxidant response signaling pathway. Nrf2 (NF-E2-related factor 2) and Nrf1 are transcription factors that bind to AREs and activate these genes. The CellSensor ARE-bla Hep G2 cell line contains a beta-lactamase reporter gene under control of the Antioxidant Response Element (ARE) stably integrated into HepG2 cells. The activation of the report gene under culture conditions can be detected by fluorescence intensity. This cell line has been used to screen the Tox21 10K compound library to identify agonists that induce oxidative stress. The cytotoxicity of the Tox21 compound library against the ARE-bla cell line was tested in parallel by measuring the cell viability using CellTiter-Glo assay (Promega, Madison, WI) in the same wells.
Tox21 Assay Protocol Summary:
ARE-bla HepG2 cells were dispensed at 2,000 cells/5 ul/well in 1536-well white wall/solid bottom plates using a Multidrop Combi (ThermoFisher Scientific, Waltham, MA) dispenser. After the assay plates were incubated at 37C/5% CO2 for 5 hrs, 23 nL of compounds dissolved in DMSO, positive controls or DMSO only was transferred to the assay plate by a pintool work station (Kalypsys, San Diego, CA). The plates were incubated at 37C/5% CO2 for 16 hrs, followed by addition of 4 ul/well of CellTiter-Glo reagent into the assay plates using a Flying Reagent Dispenser (Aurora Discovery, San Diego, CA). After 30 min incubation at room temperature, the luminescence intensity in the assay plates was measured using a ViewLux (PerkinElmer, Shelton, CT) plate reader.
Potency means the concentration at half of the fitted maximal effect.

Row | SMILES | Potency
1 | Cl/C=C/Cl | inactive
2 | N#Cc1cccc(C#N)c1 | inactive
3 | O=C(O)COc1ccccc1 | inactive
4 | Cc1cc(Cl)ccc1OC(C)C(=O)O (stereo not given) | inactive
5 | COc1nc(NC(C)C)nc(NC(C)C)n1 | inactive
6 | CC(C)c1cccc(C(C)C)c1O | inactive
7 | C=CC(=O)OCC(CC)CCCC (stereo not given) | inactive
8 | CNC(=O)O/N=C/C(C)(C)S(C)=O (stereo not given) | inactive
9 | CNC(=O)O/N=C/C(C)(C)SC | inactive
10 | ClCCOCCCl | inactive
11 | C=CC#N | inactive
12 | CNc1cnn(-c2cccc(C(F)(F)F)c2)c(=O)c1Cl | inactive
13 | Clc1cnc(Oc2ccc(Oc3ncc(Cl)cc3Cl)cc2)c(Cl)c1 | inactive
14 | Cc1ccccc1N | inactive
15 | O=C/C=C/c1ccccc1 | inactive
16 | CCOP(=S)(OCC)Oc1cc(C)nc(C(C)C)n1 | inactive and 54.5 µM (active)
17 | c1ccc2c(c1)CCCC2 | inactive
18 | CC(=O)C1CCOC1=O (stereo not given) | inactive
19 | COc1cc(-c2ccc(N)c(OC)c2)ccc1N | inactive
20 | O=C(O)Cc1ccccc1 | inactive

Row | SMILES | Potency
21 | CN(C)C(=O)C(c1ccccc1)c1ccccc1 | inactive
22 | C=CCN=C=S | inactive
23 | CNCC(O)c1ccc(O)cc1 (stereo not given) | inactive
24 | CC[N+](=O)[O-] | inactive
25 | ClC(Cl)c1ccccc1 | inactive
26 | Cc1ccc(N=C=O)cc1N=C=O | inactive
27 | CC(C)(C)C(=O)CCl | inactive
28 | CNC(=O)O/N=C(\SC)C(=O)N(C)C | inactive
29 | Oc1c(Br)cc(Br)cc1Br | inactive
30 | O=C(O)C(Br)Br | inactive
31 | CCCCCCCCCCCCCCCCCC(=O)O | inactive
32 | Nc1ncc([N+](=O)[O-])s1 | inactive
33 | Nc1nc(N)nc(NC2CC2)n1 | inactive
34 | CN(C)C(=O)Cl | inactive
35 | CCNc1nc(Cl)nc(NC(C)C)n1 | inactive
36 | OC[C@@H](O)[C@H]1O[C@@H]2O[C@H](C(Cl)(Cl)Cl)O[C@@H]2[C@H]1O | inactive
37 | CC(=O)/C=C/c1ccccc1 | inactive
38 | CNC(=O)Oc1cccc2ccccc12 | inactive
39 | COC(C)(C)CCCC(C)C/C=C/C(C)=C/C(=O)OC(C)C (stereo not given) | inactive
40 | C/C=C/c1ccc2c(c1)OCO2 | inactive
